Screening data (PubChem)
RN4220 kill: growth inhibition of S. aureus RN4220, primary screen, OD600; inhibition, % (test concentration not listed); 16 h; AID 1259311, 2017; 0.33% of 330,000 active; in the data active means inhibition above about 85%;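 further: plate controls were untreated cells for no effect and reference antibiotic for full effect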
TcdB inh: TcdB glycohydrolase inhibitors, primary screen, biochemical, single point, plate reader; inhibition, % at 9.99 µM; 0.24% of 350,000 active; Toxin B (Clostridioides difficile), P18177; AID 652162, 2013; TcdB glycohydrolase enzymatic assay; in the data active means inhibition above about 10%
Target sequence (P18177 whole entry, looked up): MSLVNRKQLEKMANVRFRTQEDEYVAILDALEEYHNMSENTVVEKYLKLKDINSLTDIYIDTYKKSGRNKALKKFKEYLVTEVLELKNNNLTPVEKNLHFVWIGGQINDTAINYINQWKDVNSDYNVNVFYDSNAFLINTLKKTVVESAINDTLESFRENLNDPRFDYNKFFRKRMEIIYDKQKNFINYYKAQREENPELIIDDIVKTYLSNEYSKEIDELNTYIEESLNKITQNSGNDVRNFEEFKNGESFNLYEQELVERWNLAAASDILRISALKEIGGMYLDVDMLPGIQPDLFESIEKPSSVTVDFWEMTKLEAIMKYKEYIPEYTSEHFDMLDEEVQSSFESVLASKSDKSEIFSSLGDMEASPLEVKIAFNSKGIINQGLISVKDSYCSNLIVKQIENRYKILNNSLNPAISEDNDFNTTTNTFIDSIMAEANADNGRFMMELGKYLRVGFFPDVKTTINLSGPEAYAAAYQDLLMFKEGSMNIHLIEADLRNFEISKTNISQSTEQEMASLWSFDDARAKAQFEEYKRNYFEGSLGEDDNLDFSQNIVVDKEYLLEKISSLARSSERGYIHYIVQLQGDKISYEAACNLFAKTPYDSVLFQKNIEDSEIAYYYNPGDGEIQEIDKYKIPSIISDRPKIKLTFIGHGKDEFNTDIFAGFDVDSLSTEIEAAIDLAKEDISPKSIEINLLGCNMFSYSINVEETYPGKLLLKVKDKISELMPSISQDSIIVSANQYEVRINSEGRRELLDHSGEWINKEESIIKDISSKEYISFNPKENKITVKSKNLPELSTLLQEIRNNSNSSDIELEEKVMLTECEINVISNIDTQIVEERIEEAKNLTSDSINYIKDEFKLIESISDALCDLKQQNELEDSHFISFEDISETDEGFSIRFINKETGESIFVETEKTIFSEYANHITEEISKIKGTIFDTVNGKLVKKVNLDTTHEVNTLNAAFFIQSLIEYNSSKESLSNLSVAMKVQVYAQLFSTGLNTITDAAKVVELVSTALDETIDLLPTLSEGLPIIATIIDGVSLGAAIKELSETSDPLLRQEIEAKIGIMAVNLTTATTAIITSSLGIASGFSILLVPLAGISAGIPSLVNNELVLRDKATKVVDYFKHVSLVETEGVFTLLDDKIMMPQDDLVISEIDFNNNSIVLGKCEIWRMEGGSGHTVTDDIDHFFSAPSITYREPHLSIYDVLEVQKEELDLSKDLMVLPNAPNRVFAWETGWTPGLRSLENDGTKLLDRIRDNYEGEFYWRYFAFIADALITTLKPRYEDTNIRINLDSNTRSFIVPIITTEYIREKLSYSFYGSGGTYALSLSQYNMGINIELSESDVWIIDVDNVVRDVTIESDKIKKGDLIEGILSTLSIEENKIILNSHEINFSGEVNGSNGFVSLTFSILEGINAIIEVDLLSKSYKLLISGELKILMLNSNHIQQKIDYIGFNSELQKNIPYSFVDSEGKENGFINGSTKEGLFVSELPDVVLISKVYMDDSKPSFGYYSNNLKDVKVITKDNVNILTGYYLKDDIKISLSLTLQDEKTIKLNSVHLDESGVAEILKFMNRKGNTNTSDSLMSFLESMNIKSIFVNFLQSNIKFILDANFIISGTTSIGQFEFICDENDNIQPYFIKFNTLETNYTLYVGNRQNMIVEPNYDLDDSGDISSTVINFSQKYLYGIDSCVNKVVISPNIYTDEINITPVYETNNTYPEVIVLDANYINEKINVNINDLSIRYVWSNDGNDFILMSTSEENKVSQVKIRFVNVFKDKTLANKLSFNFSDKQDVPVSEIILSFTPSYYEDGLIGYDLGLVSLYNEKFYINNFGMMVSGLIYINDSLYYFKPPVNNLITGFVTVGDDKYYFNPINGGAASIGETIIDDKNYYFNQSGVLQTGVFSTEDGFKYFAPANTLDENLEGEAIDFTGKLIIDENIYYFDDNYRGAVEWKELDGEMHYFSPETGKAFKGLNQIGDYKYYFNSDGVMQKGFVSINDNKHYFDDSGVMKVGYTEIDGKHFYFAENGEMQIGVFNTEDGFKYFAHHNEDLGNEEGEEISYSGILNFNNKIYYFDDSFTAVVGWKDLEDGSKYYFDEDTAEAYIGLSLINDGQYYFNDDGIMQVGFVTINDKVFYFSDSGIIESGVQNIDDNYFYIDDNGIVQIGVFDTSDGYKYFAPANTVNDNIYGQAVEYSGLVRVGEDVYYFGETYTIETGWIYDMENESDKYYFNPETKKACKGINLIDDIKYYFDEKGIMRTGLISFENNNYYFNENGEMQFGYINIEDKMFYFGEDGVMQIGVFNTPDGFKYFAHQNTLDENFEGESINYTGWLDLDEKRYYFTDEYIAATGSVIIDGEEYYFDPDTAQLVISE
Sa ugtP lethal: growth inhibition of ugtP-null S. aureus, primary screen, RN4220 ugtP deletion, OD600. AID 1259309, 2017. growth inhibition, % (test concentration not listed). 0.54% of 330,000 active. 16 h; in the data active means growth inhibition above about 68%;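 further: plate controls were untreated wells for no effect and antibiotic for full effect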
PfHsp40 rescue: rescue of yeast from PfHsp40 toxicity, primary screen, S. cerevisiae, ATP luminescence | S. cerevisiae expressing PfHsp40, growth rescue | growth rescue, % at 12.5 µM | 0.68% of 340,000 active; in the data active means growth rescue above about 28%, passing the limit was not always enough;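 further: yeast W303a lacking pdr1 and pdr3 grown in galactose medium; growth measured after three days at 30 °C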
Mtb hypoxia inh: PubChem AID 1159583; 0.1% of 300,000 active; fluorescence inhibition, % (no concentration beside the values); M. tuberculosis hypoxia-regulated fluorescent reporter, fluorescence; in the data active means fluorescence inhibition mostly above about 23%, no sharp cut-off; inactive means mostly below about 17%
MazF activator: activators of E. coli MazEF toxin-antitoxin RNase, primary screen, biochemical, fluorescence, uHTS | FAM/BHQ RNA-DNA oligo cleavage fluorescence, 5 h | activation, % at 20 µM | 0.32% of 350,000 active; in the data active means activation above about 50%
* = called active by the depositor. The list is not random: actives were taken first. Their share in the collection is about 1.3%.

`CC(=O)Nc1sc(NN=Cc2cccc(Cl)c2)nc1-c1cccs1` gave RN4220 kill 6.9, Sa ugtP lethal -1.7 and Mtb hypoxia inh 0.9.
O=C1C(=Cc2cccn2-c2ccc(O)cc2)C(=O)c2ccccc21 was read as RN4220 kill 11.3, Sa ugtP lethal -1.2, PfHsp40 rescue 0.1, Mtb hypoxia inh -3.6 and MazF activator 262.8*.
`Fc1ccc(-n2c(-c3cc(C4CC4)[nH]n3)n[nH]c2=S)cc1Cl` gave RN4220 kill 8.0, TcdB inh 0.7, Sa ugtP lethal -4.9, PfHsp40 rescue -1.8, Mtb hypoxia inh 9.5 and MazF activator -4.9.
For COc1ccc(C(=O)N/N=C\c2coc3ccc(C)cc3c2=O)cc1 the results were TcdB inh 0.0, PfHsp40 rescue 0.1 and MazF activator 74.8*.
For Cc1ccccc1CN(C)CCS(=O)(=O)c1cc(Cl)ccc1Cl the results were TcdB inh 1.6, PfHsp40 rescue 60.7* and MazF activator -1.7.
N#CC(=NNc1cccc(C(F)(F)F)c1)C(=O)c1csc(-c2cccnc2)n1 was read as RN4220 kill 87.1, Sa ugtP lethal 30.4 and Mtb hypoxia inh 44.1*.
`COc1ccccc1C(=O)Nc1ccc2c(c1)C(=O)N(C)[C@H]1CC[C@@H](CC(=O)NCc3ccc(Cl)c(Cl)c3)O[C@H]1CO2` gave TcdB inh -0.4.
Screening O=c1c2ccccc2sn1-c1ccc(Cl)cc1 returned TcdB inh -0.9 and MazF activator -15.1.
For CCOC(=O)Nc1ccc(OC(=O)Oc2ccc(NC(=O)OCC)cc2)cc1 the results were TcdB inh 11.6*, PfHsp40 rescue -0.3 and MazF activator 8.7.
`Cc1[nH]c(-c2ccc(F)cc2)cc1C(=O)N1CCN(c2ccccc2)CC1` gave RN4220 kill -0.4, TcdB inh 21.4*, Sa ugtP lethal -6.0, PfHsp40 rescue 4.1, Mtb hypoxia inh 0.3 and MazF activator -6.9.
For COc1ccc2c3c(n(C)c2c1)[C@H](CO)N(C(=O)C1CC1)CC31CCN(C)CC1 the results were TcdB inh -0.2.
CN1CCN(C(CNC(=O)c2ccc(Br)o2)c2ccc(F)cc2)CC1 (configuration not stated) was read as RN4220 kill 3.6, TcdB inh 12.5*, Sa ugtP lethal 6.7, PfHsp40 rescue -1.2, Mtb hypoxia inh -1.5 and MazF activator 9.3.
CCCN1CCc2c(sc(NC(=O)c3ccc(S(=O)(=O)N4CCN(C(=O)OCC)CC4)cc3)c2C(N)=O)C1 was read as RN4220 kill 3.8, TcdB inh 1.9, Sa ugtP lethal 1.8, PfHsp40 rescue 2.2, Mtb hypoxia inh -6.5 and MazF activator -10.4.
For Clc1ccc(-c2cc3ccccc3nc2N2CCCC2)cc1 the results were RN4220 kill -2.9, Sa ugtP lethal 71.5, PfHsp40 rescue 0.6 and MazF activator -10.2.
CCc1ccc(C(C)NC(=O)c2cc(C)oc2C)cc1 (configuration not stated) was read as RN4220 kill -1.1, Sa ugtP lethal -8.7, PfHsp40 rescue 47.3*, Mtb hypoxia inh 13.1 and MazF activator 4.1.
For O=C1c2ccccc2C(=O)c2c(O)c(O)cc(O)c21 the results were RN4220 kill 42.7, TcdB inh 1.3, Sa ugtP lethal 83.2, PfHsp40 rescue 179.4*, Mtb hypoxia inh 8.5 and MazF activator -12.8.
For Cc1ccc(C(C)C)cc1NC(=O)Nc1ccc([N+](=O)[O-])cc1 the results were TcdB inh -1.2, PfHsp40 rescue 150.7* and MazF activator 13.4.
`CCOC(=O)c1c(N=Cc2cc(C)ccc2O)sc2c1CCN(C)C2` gave RN4220 kill 2.0, Sa ugtP lethal 8.7 and Mtb hypoxia inh 14.3.
CCOc1cc(C=NNC(=O)CSc2nncn2C)ccc1OCc1ccccc1 was read as RN4220 kill 4.7, Sa ugtP lethal 12.9 and Mtb hypoxia inh 3.5.
For Cc1ccc(C(=O)Nc2nc(-c3ccccn3)cs2)s1 the results were RN4220 kill 19.1, TcdB inh -2.2, Sa ugtP lethal 1.7, PfHsp40 rescue 58.9*, Mtb hypoxia inh 12.7 and MazF activator 9.5.
Cc1ccc2nc3cc([N+](=O)[O-])cc([N+](=O)[O-])c3cc2c1 was read as RN4220 kill 21.5, TcdB inh -0.1, Sa ugtP lethal 8.1, PfHsp40 rescue 2.9, Mtb hypoxia inh 7.7 and MazF activator 354.2*.
`Cc1ccc(C2CC=C(C(=O)O)C(c3ccccc3F)N2S(=O)(=O)c2ccc(C)cc2)cc1` (configuration not stated) gave RN4220 kill 24.0, Sa ugtP lethal 26.1 and Mtb hypoxia inh 9.8.
Screening CC(=O)c1ccccc1OC(=O)c1c(F)cccc1F returned RN4220 kill 1.6, TcdB inh 0.0, Sa ugtP lethal -12.4, PfHsp40 rescue -0.5, Mtb hypoxia inh -1.8 and MazF activator 1.5.
Screening COCC(=O)Oc1c(Sc2ccccc2[N+](=O)[O-])c(C)nn1C(C)(C)C returned RN4220 kill 7.6, TcdB inh -1.9, Sa ugtP lethal 7.2, PfHsp40 rescue 2.2, Mtb hypoxia inh 13.6 and MazF activator -0.1.
For CCC(=O)N[C@@H]1C=C[C@H](CC(=O)NCc2ccccc2OC)O[C@@H]1CO the results were TcdB inh -1.5.
Screening O=C(Nc1nnc(C2CC2)o1)c1ccc(S(=O)(=O)N2CCCc3ccccc32)cc1 returned RN4220 kill 89.1*, TcdB inh -0.3, Sa ugtP lethal 94.3*, PfHsp40 rescue 0.3, Mtb hypoxia inh -6.7 and MazF activator 3.8.
Screening O=C(O)CC(C(=O)O)N1C(=O)/C(=C/c2ccc(-c3nc4ccccc4s3)o2)SC1=S (configuration not stated) returned RN4220 kill -1.1, Sa ugtP lethal -10.8, PfHsp40 rescue 14.4, Mtb hypoxia inh 19.1 and MazF activator -44.1.
For Cc1ccccc1OCCC(=O)NNC(=O)c1ccccc1F the results were RN4220 kill 5.7, TcdB inh 1.5, Sa ugtP lethal 9.1, PfHsp40 rescue -1.0, Mtb hypoxia inh 32.6* and MazF activator 6.0.
Screening O=C(NN=Cc1oc(O)c2ccccc12)c1ccccc1O returned RN4220 kill 4.0, Sa ugtP lethal 3.3 and Mtb hypoxia inh -1.5.
COc1ccccc1N=c1oc2c(OC)cccc2cc1C(=O)NCc1ccco1 was read as RN4220 kill 4.2, Sa ugtP lethal -20.1, PfHsp40 rescue 0.5, Mtb hypoxia inh 2.9 and MazF activator 68.8*.
